Shown are actives, neighbours in structure and some others; about 12% of the full set was active somewhere.
BAZ2B inh: qHTS Assay for Inhibitors of BAZ2B; Bromodomain adjacent to zinc finger domain protein 2B (Homo sapiens), Q9UIF8; AlphaScreen BAZ2B-H3K14Ac peptide displacement; Potency, µM (titrated, usually from 114 µM), inactives show at the highest dose activity change, negative = inhibition, actives largely listed as inhibitors; hit rate 4.4% among 360,000; note: % is set by controls: 0 for no effect and ±100 for the full control effect; nearly all actives have a fitted effect of over 60% in size
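AlphaScreen luminescence quantifies BAZ2B engagement of H3K14Ac peptide; the protein and biotinylated peptide are both at 50 nM final, buffer PBS pH 7.4 with 0.01% Tween-20, all steps at room temperature.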
G9a block: qHTS Assay for Inhibitors of Histone Lysine Methyltransferase G9a | G9a H3K9 monomethylation, AlphaScreen, 2 h | Potency, µM (doses to about 102 µM), without a hit: at the highest dose activity, negative = inhibition, actives largely listed as inhibitors | hit rate 8.8% among 350,000 | AID 504332, 2011; note: % is set by controls: 0 for no effect and ±100 for the full control effect; nearly all actives have a fitted effect of over 75% in size
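G9a (20 nM) preincubated 15 min RT with compounds, then 500 nM biotinylated H3K9 peptide and 20 uM SAM added; 2 h RT reaction. Monomethyl-H3K9 product detected by AlphaScreen with anti-H3K9me1 antibody, streptavidin donor and anti-rabbit IgG acceptor beads.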
HP1b chromo inh: HTS for Inhibitors of HP1-beta Chromodomain Interactions with Methylated Histone Tails; AlphaScreen HP1-beta / biotin-H3K9me3 peptide binding; Potency, µM (top dose mostly 114 µM), without a hit: at the top dose activity change, negative = inhibition, hits mostly inhibitors; hit rate 0.56% among 390,000; note: nearly all actives have a fitted effect of over 70% in size
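AlphaScreen: HP1-beta (50 nM) preformed 30 min with biotin-H3(1-18)K9me3 peptide (50 nM) in PBS pH 7.4, 0.01% Tween-20. Compound added for 30 min at RT, then streptavidin donor/nickel chelate acceptor beads (10 ug/mL) for 30 min.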
TDP1 block: qHTS Assay for Inhibitors of Tyrosyl-DNA Phosphodiesterase (TDP1). Tyrosyl-DNA phosphodiesterase 1 (Homo sapiens), Q9NUW8. Potency, µM (highest dose often 130 µM), inactives show at the highest dose activity change, negative = inhibition, hits mostly inhibitors. hit rate 0.28% among 350,000. recombinant TDP1, AlphaScreen DNA substrate cleavage. AID 485290, 2010; note: % is set by controls: 0 for no effect and ±100 for the full control effect; nearly all actives have a fitted effect of over 40% in size
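Enzyme-compound mixtures sat 15 min at room temperature, followed by a 5 min reaction with 15 nM final substrate and 10 min with AlphaScreen beads. Recombinant human Tdp1 was used at 1 nM final.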
JMJD2A Tudor: qHTS Assay for Inhibitors of JMJD2A-Tudor Domain | AID 504339, 2011 | AlphaScreen JMJD2A-Tudor / H3K4me3 peptide binding | hit rate 4.4% among 390,000 | Potency, µM (top dose mostly 114 µM), for the others: at the top dose activity change, negative = inhibition, usual class: inhibitors; note: % is set by controls: 0 for no effect and ±100 for the full control effect; nearly all actives have a fitted effect of over 50% in size
Target sequence (O75164 whole entry, looked up, the tested form may be a part): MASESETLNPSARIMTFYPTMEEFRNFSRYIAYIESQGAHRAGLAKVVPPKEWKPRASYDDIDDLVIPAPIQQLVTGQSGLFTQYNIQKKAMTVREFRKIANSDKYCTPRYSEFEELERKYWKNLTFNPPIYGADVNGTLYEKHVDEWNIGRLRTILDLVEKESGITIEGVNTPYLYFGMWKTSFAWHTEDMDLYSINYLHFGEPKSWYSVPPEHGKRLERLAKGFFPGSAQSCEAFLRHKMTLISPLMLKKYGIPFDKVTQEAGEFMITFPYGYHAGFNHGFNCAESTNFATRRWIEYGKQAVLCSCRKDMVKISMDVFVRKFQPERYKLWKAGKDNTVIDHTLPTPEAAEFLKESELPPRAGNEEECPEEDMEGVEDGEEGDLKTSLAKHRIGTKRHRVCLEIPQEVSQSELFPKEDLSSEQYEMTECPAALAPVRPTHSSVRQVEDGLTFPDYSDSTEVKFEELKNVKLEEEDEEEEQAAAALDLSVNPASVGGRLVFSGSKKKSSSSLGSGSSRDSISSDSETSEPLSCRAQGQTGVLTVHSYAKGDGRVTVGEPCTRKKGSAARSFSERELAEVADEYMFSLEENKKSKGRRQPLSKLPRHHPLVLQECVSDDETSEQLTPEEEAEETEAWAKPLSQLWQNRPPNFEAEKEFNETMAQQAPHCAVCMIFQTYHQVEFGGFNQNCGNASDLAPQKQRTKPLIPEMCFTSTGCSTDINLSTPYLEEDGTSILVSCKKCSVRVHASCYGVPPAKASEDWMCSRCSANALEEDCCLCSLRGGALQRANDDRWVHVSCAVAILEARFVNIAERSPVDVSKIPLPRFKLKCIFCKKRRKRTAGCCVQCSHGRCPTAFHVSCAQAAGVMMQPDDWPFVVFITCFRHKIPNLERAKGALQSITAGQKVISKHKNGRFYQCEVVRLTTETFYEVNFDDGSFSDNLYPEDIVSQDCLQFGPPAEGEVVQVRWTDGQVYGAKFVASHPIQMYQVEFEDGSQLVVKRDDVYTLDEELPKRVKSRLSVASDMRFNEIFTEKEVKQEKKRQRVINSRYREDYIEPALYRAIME
Sfp PPTase inh: qHTS Assay for Inhibitors of Bacillus subtilis Sfp phosphopantetheinyl transferase (PPTase) | 4'-phosphopantetheinyl transferase ffp (Bacillus subtilis), Q9F4F7 | Biochemical Sfp PPTase activity, qHTS | Potency, µM, without a hit: largest response in the series, negative = inhibition, hits mostly inhibitors | hit rate 3.5% among 310,000 | AID 1490, 2009;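 note: the enzyme is Sfp with the accession as filed and its product quenches rhodamine fluorescence; 0% = enzyme reaction without inhibitor and -100% = no enzyme wells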
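Reaction rates are the 30-min fluorescence difference (ex 525, em 598 nm) in wells containing 15 nM Sfp, 5 uM rhodamine-CoA and 12.5 uM BHQ-2-YbbR at pH 7.6 with 10 mM MgCl2.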
* marks the source's active call; other numbers are inactive results; ? = inconclusive; / = no result shown; [ ] = another dose, or the depositor's remark. Calls come from the whole dose curve; as a rule, active = well fitted curve in the direction sought with a large enough effect; inconclusive = small, poorly fitted or top-dose-only effect, or another doubt; inactive = no such curve, though single readings can be large; an effect the other way counts as inactive or inconclusive. Potency is the fitted concentration of half-maximal effect.

SMILES | BAZ2B inh | G9a block | HP1b chromo inh | TDP1 block | JMJD2A Tudor | Sfp PPTase inh
c1ccc(C2CN3CCSC3=N2)cc1 (centres undefined) | -11% | 9% | 25% | 8% | -3% | 11%
COc1cc(/C=C2/C(=O)NN(c3ccc(Cl)c(Cl)c3)C2=O)cc([N+](=O)[O-])c1O | 40µM* | 18µM* | ? | / | 16µM* | 17%
CCOc1ccc(S(=O)(=O)NCc2ccccn2)cc1NC(=O)c1ccccc1 | -31% | -5% | 15% | 0% | 7.9µM* | /
Cc1ccc([N+](=O)[O-])c(C)[n+]1C | ? | 3.5µM* | ? | -1% | 14µM* | -25%
O=C(CN1C(=O)NC2(CCCCC2)C1=O)NNC(=O)C1CC1 | 1% | 14%[12.7 µM] | 10% | 1% | -4% | /
COc1ccc2nc(NC(=S)N(C)C)sc2c1 | ? | 1.4µM* | ? | 12% | 25µM* | ?
CC1(C)CC(NC(=O)C2CCN(S(=O)(=O)c3cccc(C(F)(F)F)c3)CC2)CC(C)(C)N1 | -20% | -13%[12.7 µM] | 29% | -1% | -12% | /
CNC(=S)N1CCC(Cc2ccccc2)CC1 | -24% | 26% | 41% | 5% | -19% | 11%
O=C(CCc1ccccc1)NCCc1ccc(F)cc1 | -2% | 40% | 54% | 5% | 0% | 8%
COc1ccc(C(=O)N2CCC(C(=O)Nc3ccccc3Cl)CC2)cc1 | -2% | -1%[59 µM] | 33% | / | 0% | /
Fc1ccccc1-c1ccc(-c2nc3ccc(Cl)cn3c2Nc2ccc(Cl)cc2)o1 | / | / | ? | 7% | 45µM* | /
c1ccc2c(c1)CCOC2CNCCCN1CCCCC1 (centres undefined) | -1% | 22µM* | 38% | 6% | -12% | 15%
Cc1ccc2[nH]cc(/C=C/c3cc[n+](C)cc3)c2c1 | -12% | 45µM* | -25% | / | -15% | -9%
COC(=O)c1ccc(NCc2cc(O)ccc2O)cc1O | / | / | 56µM* | / | 8.9µM* | /
CCCNC(=O)c1ccc(Cl)cc1Cl | 5% | 50µM* | 25%[57 µM] | / | 11% | 22%
N#Cc1nc(COc2ccccc2)oc1N1CCCCCC1 | 35µM* | 45µM* | ? | 8% | ? | 10%
O=C(CSc1nnc(Nc2ccccc2)s1)NCc1cccs1 | 0% | 40µM* | 31% | 3% | -4% | 6%
O=C(OCC#CCSc1nnc(-c2cccc3ccccc23)o1)c1sccc1Cl | / | / | / | -1% | 31% | /
CC(C)(C)c1cn(-c2ccccc2)c(=S)[nH]1 | ? | 7.9µM* | 13% | 4% | 22µM* | -18%
Cc1ccc(N2CN(CCc3ccccc3)CNC2=S)cc1 | -18% | / | 31% | -5% | -7% | 0%
COC(=O)c1cc2c(-c3ccccc3)c(C)c3ccccn3c-2c1C(=O)OC | 14µM* | 14µM* | ? | 12% | 45µM* | -13%
CC(=O)N(Cc1cc(=O)[nH]c2ccccc12)c1ccccc1 | ? | ? | 22% | 7% | -18% | 8%
COc1ccc2ccccc2c1CN(C)Cc1ccccc1 | ? | -7%[0.501 µM] | 14% | / | 28µM* | 15%
c1ccc(CSc2cc3ccccc3[nH]2)cc1 | / | / | 21% | / | 34% | /
O=C(Cc1ccc(F)cc1)N/N=C/c1ccccn1 | ? | 4µM* | 37% | 3% | 5% | 56µM*
SMILES | BAZ2B inh | G9a block | HP1b chromo inh | TDP1 block | JMJD2A Tudor | Sfp PPTase inh
CS(=O)(=O)c1ncc(Cl)c(C(=O)N(Cc2ccc(Cl)cc2)Cc2ccco2)n1 | -31% | 11µM* | 7% | 5% | -35% | /
CC1CCCN(CCCOc2ccc(Cl)cc2Br)C1 (centres undefined) | -34% | 10µM* | ? | 7% | 22µM* | -26%
O=C(CNCc1cccs1)Nc1ccc(OC(F)(F)F)cc1 | 28µM* | -12%[2.33 µM] | 28µM* | / | 4µM* | -27%
Cc1oc(-c2cccs2)nc1CNC[C@H]1O[C@@H](n2cnc(C(N)=O)n2)[C@H](O)[C@@H]1O | / | / | 20% | / | -10% | /
O=C(O)C1CSC2(c3ccc(F)cc3)CCC(=O)N12 (centres undefined) | -17% | 56µM* | 37% | -7% | -8% | 7%
CCS/C(N)=N/N=C/c1cc(C)ccc1O | 3% | 39% | 57% | 7% | -20% | 7%
O=[N+]([O-])c1cccc(-c2n[nH]c(=S)n2-c2ccccc2)c1 | -5% | 2.2µM* | 1% | / | 22µM* | -10%
COc1ccc(S(=O)(=O)N(CC(=O)NCC2CCCO2)Cc2ccccc2)cc1C (centres undefined) | 1% | / | 10% | 4%[56.1 µM] | -2% | 7%
CC(=O)N1CCCc2cc(S(=O)(=O)N(C)CC(=O)Nc3ccc(Cl)cc3C)ccc21 | 2% | 20%[59 µM] | 15%[57 µM] | -2% | -10% | /
CC[n+]1c(/C=C/c2ccc(N(C)C)cc2)ccc2ccccc21 | 40µM* | 14µM* | ? | 3% | ? | -28%
C/C(CCC(C)C)=N\NS(=O)(=O)c1ccc(C)c([N+](=O)[O-])c1 | -24% | 13µM* | 4% | 4% | -20% | -18%
CS(=O)(=O)N1N=C(c2cccs2)CC1c1ccco1 (centres undefined) | ? | 6%[12.7 µM] | 16% | -6% | -29% | 10µM*
CSc1ccc(CNc2nc3ccccc3n3cnnc23)cc1 | 0% | 26% | 3% | / | -4% | 25%
CC(=O)Nc1ccc(C(=O)COC(=O)CCc2ccccc2)c(F)c1 | -5% | ? | 32% | 1% | -5% | /
C=CCN(CC=C)S(=O)(=O)c1ncn[nH]1 | 79µM* | ? | 15% | 40µM* | -34% | -24%
Cc1csc(Nc2ccccc2C(F)(F)F)n1 | ? | 24%[0.0925 µM] | 6% | 4% | 1% | -1%
CC1=NN(c2ccc(Cl)cc2)C(=O)C1C(c1cccc(O)c1)c1c(C)[nH]n(-c2ccc(Cl)cc2)c1=O (centres undefined) | 45µM* | ? | ? | 3% | 56µM* | 11%
COc1ccc(CCNC(=O)CSCC(=O)Nc2ccccc2)cc1OC | -4% | / | 15% | / | -15% | 6%
CCc1nc2cccnc2n1-c1ccc(CC(=O)Nc2ccc(C)cc2)cc1 | -23% | -34%[59 µM] | 50% | 8% | 3% | /
Cc1nc(-c2ccc(S(=O)(=O)NCc3ccc(F)cc3)cc2)co1 | -1% | -4%[59 µM] | 13%[57 µM] | 3% | -14% | /
Clc1ccc2nc(-c3ccc(Br)s3)cn2c1 | -2% | 50µM* | -4% | 0% | -17% | 19%

Bioassay records (PubChem BioAssay)
